# Test results reported in the supplement of paper PMC8728848.
# About 410 targets per protein were measured; listed, in parts, are those with the strongest signals and a random draw of the rest.
# Experiments:
# Assay in all cases: glycan array binding signal (z-score within array); higher = stronger binding
# Settings in all cases: glycan notation: IUPAC condensed, linker removed
# Fuc(a1-2)Gal = target: Fuc(a1-2)Gal
# Procedure, shortened: (§1)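 Glycan array data came from 3228 arrays in the Consortium for Functional Glycomics database, and only arrays with an available protein sequence were kept. Glycan names were put into IUPAC-condensed notation, and columns mapping to the same glycan were averaged. The binding signal is a within-array Z-score, averaged across arrays of one protein sequence run at different concentrations or buffers and across linkers. A negative Z-score can be read as non-binding.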
# [1] = target: Fuc(a1-2)Gal(b1-3)GalNAc(b1-4)[Neu5Ac(a2-3)]Gal(b1-4)Glc
# Procedure, shortened: as §1
# Fuc(a1-2)Gal(b1-3)GlcNAc = target: Fuc(a1-2)Gal(b1-3)GlcNAc
# Procedure, shortened: as §1
# [2] = target: Fuc(a1-2)Gal(b1-3)GlcNAc(b1-3)GalNAc
# Procedure, shortened: as §1
# [3] = target: Fuc(a1-2)Gal(b1-4)GlcNAc(b1-2)[Fuc(a1-2)Gal(b1-4)GlcNAc(b1-4)]Man(a1-3)[Fuc(a1-2)Gal(b1-4)GlcNAc(b1-2)Man(a1-6)]Man(b1-4)GlcNAc(b1-4)GlcNAc
# Procedure, shortened: as §1
# [4] = target: Fuc(a1-2)Gal(b1-4)GlcNAc(b1-3)Gal(b1-4)GlcNAc(b1-3)Gal(b1-4)GlcNAc
# Procedure, shortened: as §1
# [5] = target: Fuc(a1-2)Gal(b1-4)GlcNAc(b1-6)GalNAc
# Procedure, shortened: as §1
# [6] = target: Fuc(a1-2)Gal(b1-4)[Fuc(a1-3)]GlcNAc(b1-3)GalNAc
# Procedure, shortened: as §1
# [7] = target: Fuc(a1-2)[Gal(a1-3)]Gal(b1-3)GlcNAc(b1-2)Man(a1-3)[Fuc(a1-2)[Gal(a1-3)]Gal(b1-3)GlcNAc(b1-2)Man(a1-6)]Man(b1-4)GlcNAc(b1-4)[Fuc(a1-6)]GlcNAc
# Procedure, shortened: as §1
# [8] = target: Fuc(a1-2)[Gal(a1-3)]Gal(b1-4)Glc
# Procedure, shortened: as §1
# [9] = target: Fuc(a1-2)[Gal(a1-3)]Gal(b1-4)GlcNAc(b1-2)Man(a1-3)[Fuc(a1-2)[Gal(a1-3)]Gal(b1-4)GlcNAc(b1-2)Man(a1-6)]Man(b1-4)GlcNAc(b1-4)GlcNAc
# Procedure, shortened: as §1
# [10] = target: Fuc(a1-2)[GalNAc(a1-3)]Gal(b1-4)GlcNAc(b1-3)GalNAc
# Procedure, shortened: as §1
# [11] = target: Fuc(a1-2)[GalNAc(a1-3)]Gal(b1-4)[Fuc(a1-3)]GlcNAc(b1-3)GalNAc
# Procedure, shortened: as §1
# [12] = target: Fuc(a1-3)[Gal(b1-4)]GlcNAc(b1-6)[Neu5Ac(a2-3)Gal(b1-3)]GalNAc
# Procedure, shortened: as §1
# Gal(a1-2)Gal = target: Gal(a1-2)Gal
# Procedure, shortened: as §1
# [13] = target: Gal(a1-3)Gal(b1-3)GlcNAc(b1-6)GalNAc
# Procedure, shortened: as §1
# Gal(a1-3)Gal(b1-4)GlcNAc = target: Gal(a1-3)Gal(b1-4)GlcNAc
# Procedure, shortened: as §1
# [14] = target: Gal(b1-3)[Fuc(a1-4)]GlcNAc
# Procedure, shortened: as §1
# [15] = target: Gal(b1-3)[Fuc(a1-4)]GlcNAc(b1-3)Gal(b1-3)[Fuc(a1-4)]GlcNAc
# Procedure, shortened: as §1
# [16] = target: Gal(b1-4)GlcNAc(b1-2)Man(a1-6)Man(b1-4)GlcNAc(b1-4)GlcNAc
# Procedure, shortened: as §1
# [17] = target: Gal(b1-4)GlcNAc(b1-3)Gal(b1-4)GlcNAc
# Procedure, shortened: as §1
# [18] = target: Gal(b1-4)GlcNAc(b1-3)[Gal(b1-4)GlcNAc(b1-6)]Gal(b1-4)GlcNAc
# Procedure, shortened: as §1
# Gal(b1-6)Gal = target: Gal(b1-6)Gal
# Procedure, shortened: as §1
# [19] = target: Gal3S(b1-4)[Fuc(a1-3)]Glc6S
# Procedure, shortened: as §1
# Gal6S(b1-3)GlcNAc = target: Gal6S(b1-3)GlcNAc
# Procedure, shortened: as §1
# [20] = target: GalNAc(a1-3)GalNAc(b1-3)Gal(a1-4)Gal(b1-4)Glc
# Procedure, shortened: as §1
# GalNAc4S6S(b1-4)GlcNAc = target: GalNAc4S6S(b1-4)GlcNAc
# Procedure, shortened: as §1
# GalNAc6S(b1-4)GlcNAc = target: GalNAc6S(b1-4)GlcNAc
# Procedure, shortened: as §1
# Glc(a1-4)Glc = target: Glc(a1-4)Glc
# Procedure, shortened: as §1
# [21] = target: GlcNAc(a1-4)Gal(b1-4)GlcNAc(b1-3)Gal(b1-4)[Fuc(a1-3)]GlcNAc(b1-3)Gal(b1-4)[Fuc(a1-3)]GlcNAc
# Procedure, shortened: as §1
# [22] = target: GlcNAc(b1-2)Gal(b1-3)GalNAc
# Procedure, shortened: as §1
# [23] = target: GlcNAc(b1-2)[GlcNAc(b1-4)]Man(a1-3)[GlcNAc(b1-2)Man(a1-6)]Man(b1-4)GlcNAc(b1-4)GlcNAc
# Procedure, shortened: as §1
# [24] = target: GlcNAc(b1-2)[GlcNAc(b1-6)]Man(a1-6)[GlcNAc(b1-2)Man(a1-3)][GlcNAc(b1-4)]Man(b1-4)GlcNAc(b1-4)GlcNAc
# Procedure, shortened: as §1
# [25] = target: GlcNAc(b1-4)GlcNAc(b1-4)GlcNAc(b1-4)GlcNAc(b1-4)GlcNAc
# Procedure, shortened: as §1
# [26] = target: Man(a1-2)Man(a1-3)[Man(a1-2)Man(a1-6)]Man
# Procedure, shortened: as §1
# [27] = target: Man(a1-2)Man(a1-3)[Man(a1-2)Man(a1-6)]Man(a1-6)[Man(a1-2)Man(a1-2)Man(a1-3)]Man
# Procedure, shortened: as §1
# [28] = target: Man(a1-2)Man(a1-3)[Man(a1-2)Man(a1-6)]Man(a1-6)[Man(a1-2)Man(a1-2)Man(a1-3)]Man(b1-4)GlcNAc(b1-4)GlcNAc
# Procedure, shortened: as §1
# [29] = target: Neu5Ac(a2-3)Gal(b1-3)[Fuc(a1-4)]GlcNAc(b1-3)Gal(b1-3)[Fuc(a1-4)]GlcNAc
# Procedure, shortened: as §1
# [30] = target: Neu5Ac(a2-3)Gal(b1-4)GlcNAc(b1-2)Man(a1-3)[GlcNAc(b1-2)Man(b1-4)GlcNAc(b1-2)Man(a1-6)]Man(b1-4)GlcNAc(b1-4)GlcNAc
# Procedure, shortened: as §1
# [31] = target: Neu5Ac(a2-3)Gal(b1-4)GlcNAc(b1-3)GalNAc
# Procedure, shortened: as §1
# [32] = target: Neu5Ac(a2-3)Gal(b1-4)[Fuc(a1-3)]GlcNAc(b1-3)GalNAc
# Procedure, shortened: as §1
# [33] = target: Neu5Ac(a2-3)GalNAc(b1-4)GlcNAc
# Procedure, shortened: as §1
# [34] = target: Neu5Ac(a2-3)[Neu5Ac(a2-6)]GalNAc
# Procedure, shortened: as §1
# Neu5Ac(a2-6)Gal(b1-4)Glc = target: Neu5Ac(a2-6)Gal(b1-4)Glc
# Procedure, shortened: as §1
# [35] = target: Neu5Ac(a2-8)Neu5Ac(a2-8)Neu5Ac(a2-3)[GalNAc(b1-4)]Gal(b1-4)Glc
# Procedure, shortened: as §1
# [36] = target: Neu5Ac9Ac(a2-6)Gal(b1-4)GlcNAc
# Procedure, shortened: as §1
binder,measurement,setting,value
"Latrophilin-3 (Homo sapiens), Q9HAR2 (protein) MWPSQLLIFMMLLAPIIHAFSRAPIPMAVVRRELSCESYPIELRCPGTDVIMIESANYGRTDDKICDSDPAQMENIRCYLPDAYKIMSQRCNNRTQCAVVAGPDVFPDPCPGTYKYLEVQYECVPYKVEQKVFLCPGLLKGVYQSEHLFESDHQSGAWCKDPLQASDKIYYMPWTPYRTDTLTEYSSKDDFIAGRPTTTYKLPHRVDGTGFVVYDGALFFNKERTRNIVKFDLRTRIKSGEAIIANANYHDTSPYRWGGKSDIDLAVDENGLWVIYATEQNNGKIVISQLNPYTLRIEGTWDTAYDKRSASNAFMICGILYVVKSVYEDDDNEATGNKIDYIYNTDQSKDSLVDVPFPNSYQYIAAVDYNPRDNLLYVWNNYHVVKYSLDFGPLDSRSGQAHHGQVSYISPPIHLDSELERPSVKDISTTGPLGMGSTTTSTTLRTTTLSPGRSTTPSVSGRRNRSTSTPSPAVEVLDDMTTHLPSASSQIPALEESCEAVEAREIMWFKTRQGQIAKQPCPAGTIGVSTYLCLAPDGIWDPQGPDLSNCSSPWVNHITQKLKSGETAANIARELAEQTRNHLNAGDITYSVRAMDQLVGLLDVQLRNLTPGGKDSAARSLNKAMVETVNNLLQPQALNAWRDLTTSDQLRAATMLLHTVEESAFVLADNLLKTDIVRENTDNIKLEVARLSTEGNLEDLKFPENMGHGSTIQLSANTLKQNGRNGEIRVAFVLYNNLGPYLSTENASMKLGTEALSTNHSVIVNSPVITAAINKEFSNKVYLADPVVFTVKHIKQSEENFNPNCSFWSYSKRTMTGYWSTQGCRLLTTNKTHTTCSCNHLTNFAVLMAHVEVKHSDAVHDLLLDVITWVGILLSLVCLLICIFTFCFFRGLQSDRNTIHKNLCISLFVAELLFLIGINRTDQPIACAVFAALLHFFFLAAFTWMFLEGVQLYIMLVEVFESEHSRRKYFYLVGYGMPALIVAVSAAVDYRSYGTDKVCWLRLDTYFIWSFIGPATLIIMLNVIFLGIALYKMFHHTAILKPESGCLDNIKSWVIGAIALLCLLGLTWAFGLMYINESTVIMAYLFTIFNSLQGMFIFIFHCVLQKKVRKEYGKCLRTHCCSGKSTESSIGSGKTSGSRTPGRYSTGSQSRIRRMWNDTVRKQSESSFITGDINSSASLNREGLLNNARDTSVMDTLPLNGNHGNSYSIASGEYLSNCVQIIDRGYNHNETALEKKILKELTSNYIPSYLNNHERSSEQNRNLMNKLVNNLGSGREDDAIVLDDATSFNHEESLGLELIHEESDAPLLPPRVYSTENHQPHHYTRRRIPQDHSESFFPLLTNEHTEDLQSPHRDSLYTSMPTLAGVAATESVTTSTQTEPPPAKCGDAEDVYYKSMPNLGSRNHVHQLHTYYQLGRGSSDGFIVPPNKDGTPPEGSSKGPAHLVTSL",glycan array binding signal (z-score),Fuc(a1-2)Gal,0.041
same,glycan array binding signal (z-score),[1],-0.493
same,glycan array binding signal (z-score),Fuc(a1-2)Gal(b1-3)GlcNAc,-0.169
same,glycan array binding signal (z-score),[2],0.261
same,glycan array binding signal (z-score),[3],-0.478
same,glycan array binding signal (z-score),[4],0.659
same,glycan array binding signal (z-score),[5],2.91
same,glycan array binding signal (z-score),[6],4.34
same,glycan array binding signal (z-score),[7],-0.721
same,glycan array binding signal (z-score),[8],0.962
same,glycan array binding signal (z-score),[9],-0.684
same,glycan array binding signal (z-score),[10],-0.844
same,glycan array binding signal (z-score),[11],4.19
same,glycan array binding signal (z-score),[12],-0.297
same,glycan array binding signal (z-score),Gal(a1-2)Gal,2.83
same,glycan array binding signal (z-score),[13],-0.37
same,glycan array binding signal (z-score),Gal(a1-3)Gal(b1-4)GlcNAc,-0.823
same,glycan array binding signal (z-score),[14],-0.275
same,glycan array binding signal (z-score),[15],-0.618
same,glycan array binding signal (z-score),[16],3.58
same,glycan array binding signal (z-score),[17],-0.111
same,glycan array binding signal (z-score),[18],3.02
same,glycan array binding signal (z-score),Gal(b1-6)Gal,-0.409
same,glycan array binding signal (z-score),[19],-0.622
same,glycan array binding signal (z-score),Gal6S(b1-3)GlcNAc,0.183
same,glycan array binding signal (z-score),[20],-1.16
same,glycan array binding signal (z-score),GalNAc4S6S(b1-4)GlcNAc,1.42
same,glycan array binding signal (z-score),GalNAc6S(b1-4)GlcNAc,3.81
same,glycan array binding signal (z-score),Glc(a1-4)Glc,-0.053
same,glycan array binding signal (z-score),[21],2.21
same,glycan array binding signal (z-score),[22],1.25
same,glycan array binding signal (z-score),[23],0.886
same,glycan array binding signal (z-score),[24],-0.448
same,glycan array binding signal (z-score),[25],0.111
same,glycan array binding signal (z-score),[26],-1.71
same,glycan array binding signal (z-score),[27],0.047
same,glycan array binding signal (z-score),[28],1.12
same,glycan array binding signal (z-score),[29],6.27
same,glycan array binding signal (z-score),[30],0.035
same,glycan array binding signal (z-score),[31],0.708
same,glycan array binding signal (z-score),[32],3.18
same,glycan array binding signal (z-score),[33],-0.972
same,glycan array binding signal (z-score),[34],-1.4
same,glycan array binding signal (z-score),Neu5Ac(a2-6)Gal(b1-4)Glc,1.15
same,glycan array binding signal (z-score),[35],-1.01
same,glycan array binding signal (z-score),[36],-0.383
